# Source: PubChem BioAssay (NCI)
# This is part of a sample that, as a whole, favours compounds with a hit. Of some 83,000 tested, about 20% had one in any assay.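 The endpoint reported here, percent growth, reads 100 for growth as untreated, 0 for no net growth and -100 for all cells dead.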 A number with no mark means an inactive call. Calls of active or inactive are those of the source. The calls were made as follows: active = growth percent below 10; inactive = the rest.
# Tests used:
# Assay in all cases: NCI-60 one-dose screen, 48 h (100 = growth as untreated, 0 = no growth, -100 = all killed)
# Conditions in all cases: 10 µM
# NCI-H23 lung = test system: NCI-H23 lung
# NCI-H226 lung = test system: NCI-H226 lung
# HOP-62 NSCLC = test system: HOP-62 NSCLC
# HOP-92 NSCLC = test system: HOP-92 NSCLC
# NCI-H522 lung = test system: NCI-H522 lung
# A549/ATCC NSCLC = test system: A549/ATCC NSCLC
# 786-0 renal = test system: 786-0 renal
# COLO 205 colon = test system: COLO 205 colon
# DU-145 prostate = test system: DU-145 prostate
# K-562 leukemia = test system: K-562 leukemia
# MALME-3M melanoma = test system: MALME-3M melanoma
# MDA-MB-231 breast = test system: MDA-MB-231 breast
# RXF 393 renal = test system: RXF 393 renal
# SF-268 CNS = test system: SF-268 CNS
# SF-295 CNS = test system: SF-295 CNS
# SF-539 CNS = test system: SF-539 CNS
# UACC-257 melanoma = test system: UACC-257 melanoma
# M14 melanoma = test system: M14 melanoma
# NCI-H460 lung = test system: NCI-H460 lung
SMILES,growth (NCI-H23 lung),growth (NCI-H226 lung),growth (HOP-62 NSCLC),growth (HOP-92 NSCLC),growth (NCI-H522 lung),growth (A549/ATCC NSCLC) [%],growth (786-0 renal),growth (COLO 205 colon),growth (DU-145 prostate),growth (K-562 leukemia),growth (MALME-3M melanoma),growth (MDA-MB-231 breast),growth (RXF 393 renal),growth (SF-268 CNS) [%],growth (SF-295 CNS),growth (SF-539 CNS),growth (UACC-257 melanoma),growth (M14 melanoma),growth (NCI-H460 lung) [%]
CC(=O)Nc1ccc(S(=O)(=O)c2ccnc3cc(Cl)ccc23)cc1,68.2%,78.1%,99.1%,99.8%,28.1%,85.3,125%,95.3%,53.7%,78.9%,66.5%,88.3%,66.7%,82.8,97.2%,99.5%,64.4%,–,–
CCN(CC)CC(=O)N(CC)c1ccc(C)c(Cl)c1,103%,99.8%,91%,90.1%,–,86.3,98.4%,101%,103%,108%,96.2%,113%,105%,92.9,101%,108%,88.7%,100%,–
Nc1ccc(CC[C@H]2CCC/C=C/[C@@H]3C[C@H](O)C[C@H]3[C@H](O)/C=C/C(=O)O2)cc1,-22.7% (active),5.2% (active),14.2%,–,–,11.9,–,–,16.2%,11.4%,-14% (active),-80.5% (active),-36.3% (active),10.2,13%,25.3%,4.74% (active),3.35% (active),10.5
COC(=O)CC[C@@H](C)[C@H]1CC[C@H]2[C@@H]3CC[C@@H]4C[C@H](O)CC[C@]4(C)[C@H]3C[C@H](O)[C@]12C,116%,102%,109%,–,–,102,107%,101%,118%,76.4%,–,120%,110%,95.6,100%,111%,110%,102%,110
COc1cc(-c2nn(-c3cccc(NC(=O)NCCNC(=O)c4ccccc4)c3)cc2-c2ccncc2)ccc1Cl,19.7%,9.31% (active),26.4%,-0.717% (active),0.745% (active),24.2,-50.6% (active),2.08% (active),23%,5.31% (active),-9.9% (active),25.9%,-23.4% (active),27.7,-56.9% (active),-12.9% (active),17.1%,-5.48% (active),–
O=C(/C=C/C=C/c1c(C2CC2)nc2ccccc2c1-c1ccc(F)cc1)c1cccs1,20.7%,-53.6% (active),24.2%,9.27% (active),2.39% (active),20.6,19.6%,-55% (active),20.4%,5.43% (active),-35.1% (active),25.1%,-54.2% (active),43.4,18.3%,-32.8% (active),-35.4% (active),3.19% (active),–
O=[N+]([O-])c1ccc(/C(=C/c2ccccc2)[n+]2ccccc2)cc1,113%,105%,110%,–,–,99.7,104%,114%,127%,91.9%,125%,111%,105%,128,102%,107%,101%,114%,103
CC(C)(C)OC(=O)CC(S(=O)(=O)c1ccccc1)S(=O)(=O)c1ccccc1,102%,94.5%,103%,122%,-36.4% (active),112,105%,-98.1% (active),94.2%,43.9%,-41.1% (active),103%,69.4%,102,110%,107%,91.9%,116%,–
Cc1ccc(C(=O)C2C(=O)C3CCC2C3)cc1 (centres undefined),94.4%,99.2%,99.6%,98%,101%,102,104%,100%,121%,102%,121%,107%,109%,108,101%,106%,94.1%,111%,–
O=C1C=C(Nc2cccc(Br)c2)c2ccccc2C1=O,41.1%,91.3%,41.9%,39.1%,27.3%,16.7,60.2%,104%,22.4%,21.4%,47.2%,54.6%,31.8%,58,–,15%,79.4%,14.4%,–
CS(=O)(=O)c1nccc(-c2c(-c3cccc(OCCc4ccccc4)c3)nc3sccn23)n1,95.6%,81.4%,93%,–,90.5%,101,108%,103%,108%,95.5%,102%,93.7%,118%,106,109%,103%,101%,114%,–
Cc1ccc(C(SCC(N)C(=O)O)(c2ccc(C)cc2)c2ccc(C)cc2)cc1 (centres undefined),18.3%,64.1%,-48.3% (active),-15.3% (active),-66.2% (active),14.6,–,0.644% (active),-39% (active),0.419% (active),–,1.37% (active),–,17.6,-13.8% (active),-29.7% (active),-18.5% (active),-74.5% (active),–
Nc1nc(-c2ccc(Cl)cc2)cc(-c2cc3ccccc3oc2=O)n1,92.5%,88.9%,84.7%,–,–,103,95.7%,100%,106%,114%,80%,93.9%,112%,104,89.1%,117%,132%,95.3%,101
Fc1ccc(C(c2ccc(F)cc2)C(Cl)Cl)cc1,100%,105%,115%,75.8%,93.8%,–,95.7%,108%,104%,91.2%,–,92.4%,86.9%,110,105%,106%,111%,103%,–
CCCCN(CCCC)C(=O)[C@H](CC)[C@@H]1CC[C@@H](C)[C@@H]([C@H](C)[C@@H](O)[C@@H](C)C(=O)[C@H](CC)C2O[C@]3(C=CC(=O)[C@]4(CC[C@@](C)([C@H]5CC[C@](O)(CC)[C@H](C)O5)O4)O3)[C@H](C)C[C@@H]2C)O1 (some centres undefined),25.8%,15.3%,42.1%,-6.89% (active),13.2%,30.3,47.7%,–,84.9%,24.4%,-5.97% (active),46.8%,47%,68.6,2.72% (active),59.6%,21.3%,30%,–
N#Cc1cnn(C(=O)c2nn(-c3ccc(Cl)cc3)cc2O)c1N,9.65% (active),18.4%,19.2%,–,-13.7% (active),15.1,17.3%,-23.4% (active),34.9%,-17.5% (active),–,38.5%,39.3%,29.5,-25.6% (active),12.8%,19%,24.3%,–
C#CCOc1c(OC)cc(C(=O)/C(C)=C/c2cccc(N=[N+]=[N-])c2)cc1OC,36.4%,68.9%,36%,63.1%,-48.6% (active),18.8,23.7%,–,11.7%,14.4%,54.7%,30.5%,-8.56% (active),42.6,8.17% (active),-12.5% (active),–,5.53% (active),–
O=c1c(Br)ccc(Br)cc1Br,-51.8% (active),97.5%,15.2%,–,–,–,-29.3% (active),-70.6% (active),-72.3% (active),-11.6% (active),–,-3.63% (active),-89.5% (active),14.3,46.7%,15%,–,-70.2% (active),36.1
